# Results taken from PubChem BioAssay AID2685 (National Center for Advancing Translational Sciences (NCATS), 2010).
# Among all 320,000 compounds or so, about 2,100 (0.66%) were called active. About 53% were inconclusive and are not listed. Calls come from the whole dose curve; as a rule, active = well fitted inhibition curve with a large enough effect in the signal ratio, with a control signal flat (not every such curve was filed as active); inconclusive = small, poorly fitted or top-dose-only effect, or effect the other way, or a change in a side signal; inactive = flat fitted curve, though single readings scatter; the % refers to the signal ratio. The list comes from a sample in which actives are over-represented; it also holds similar structures and randomly drawn compounds.
# Experiment: qHTS Assay for Lipid Storage Modulators in Drosophila S3 Cells;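 for cell number change: cells counted by Cell Tracker Red CMTPX staining in the red channel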
# Settings: BODIPY lipid droplet fluorescence, 18-24 h, cells fed with added oleic acid; cell number change: measured here: cell count max response; series mostly up to 46.1 µM
# How it was run: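 Drosophila S3 cells got compounds at several concentrations plus oleic acid (400 uM solution). Laser-scanning cytometry with 488 nm excitation read lipid droplets at 500-530 nm and cells at 575-640 nm. Percent activity was relative to 20 uM Triacsin C.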
# Potency is the fitted concentration of half-maximal effect.
SMILES,Potency,cell number change [%]
Cc1ccc(NC(=O)CN2C(=O)CSC2=O)cc1,inactive,-1.37
COc1ccc(NC(=O)C(OC(=O)c2ccc([N+](=O)[O-])o2)c2ccccc2)cc1Cl (centres undefined),inactive,0.814
O=C(NCCCc1ccccc1)C1CC(=O)N(c2ccc3c(c2)OCCO3)C1 (centres undefined),inactive,12.6
CCc1ccc(NC(=S)N2CCC(NC(=O)c3ccccc3OC)CC2)cc1,inactive,12.5
CC(=O)Nc1ccc(S(=O)(=O)NCCC(=O)OCc2nc(N)nc(Nc3ccccc3C)n2)cc1,inactive,3.4
Cc1cc(C)c2nc(-c3ccncc3)cc(C(=O)N3CCN(Cc4ccccc4Cl)CC3)c2c1,inactive,-25.7
CCOC(=O)CSc1ccc(S(=O)(=O)N(C)C2CCCCC2)cc1[N+](=O)[O-],25.9 µM (active),-12.4
O=S(=O)(c1cccc2nsnc12)N1CCN(C/C=C/c2ccccc2)CC1,inactive,7.87
CC1CC(C)CN(C(=O)COC(=O)Cc2c[nH]c3ccccc23)C1 (centres undefined),inactive,–
NC(=O)c1ccccc1OCc1cccc2ccccc12,inactive,–
CCn1cc(C(=O)OCC(=O)OC2CC(C)CCC2C(C)C)c(=O)c2ccc(C)nc21 (centres undefined),inactive,–
Cc1cccc(NC(=O)CC2C(=O)NC3CCCCC3N2C(=O)c2ccccc2Cl)c1 (centres undefined),inactive,7.35
CN(Cc1c(C(=O)N/N=C/c2ccc(O)cc2)nnn1-c1nonc1N)c1ccccc1,inactive,-9.24
O=C(CSCC(=O)NCc1ccco1)NCc1ccco1,6.51 µM (active),16.7
COc1ccc(CN2C(=O)c3cccnc3C2=O)cc1S(=O)(=O)NC1CCCCC1C (centres undefined),inactive,-3.23
O=C(Cc1ccccc1F)Nc1ccc(S(=O)(=O)Nc2ncccn2)cc1,0.146 µM (active),16.8
COc1ccc(NC(=O)NCCCCc2ccccc2)cc1,inactive,-11.6
Cc1ccn(CC(=O)N2CCCC(N3CCN(c4cccc(Cl)c4)CC3)C2)n1 (centres undefined),inactive,14.6
COC(=O)c1cn(CC(=O)Nc2ccccc2C)c2ccccc12,inactive,8.8
COc1ccc(NC(C)=[N+](C)CCNS(=O)(=O)c2ccc(Cl)cc2)cc1,inactive,–
Cn1c(C(=O)Nc2ccccc2)cc2sccc21,inactive,-17.5

SMILES,Potency,cell number change [%]
CCCSc1ccc(-c2nn(-c3ccccc3)cc2/C=C(/C#N)C(=O)N2CCOCC2)cc1,inactive,-5
N#C/C(=C/c1cccc([N+](=O)[O-])c1)C(=O)Nc1ccccc1O,inactive,0.725
CN(CC(=O)Nc1cccc(F)c1)C(=O)c1cccc2ccccc12,5.8 µM (active),-19.1
COc1ccc(C2C(C(=O)c3ccco3)=C(O)C(=O)N2CC2CCCO2)c(OC)c1 (centres undefined),inactive,-0.87
Cn1c(/N=C/c2c[nH]c3ccccc23)nc2ccccc21,inactive,-13.5
CCC(=O)N1CCN(c2ccccc2NC(=O)c2ccc(-c3cccc([N+](=O)[O-])c3)o2)CC1,inactive,8.53
O=C(N[C@@H](Cc1ccccc1)C(=O)OCc1ccccc1)c1nc[nH]c1C(=O)N[C@@H](Cc1ccccc1)C(=O)OCc1ccccc1,3.26 µM (active),–
O=C(Nc1cccc(Cl)c1)Nc1ccon1,inactive,-26.2
Cc1ccc(C(=O)N/N=C/c2ccc(-c3cccc(Cl)c3)o2)cn1,inactive,8.19
Cc1cc(Br)cc(C)c1NC(=O)c1ccc(C#N)cc1F,inactive,3.82
O=C(CN1CCN(c2ccccc2O)CC1)Nc1cc(S(=O)(=O)N2CCCC2)ccc1Cl,0.259 µM (active),-12.2
O=C(CCN1CCN(C(=O)c2ccccc2)CC1)c1ccc(Br)cc1,inactive,16
CCOC(=O)c1c(C)n(C)c2cc([N+](=O)[O-])c(O)c([N+](=O)[O-])c12,inactive,7.01
CCOC(=O)c1ccc(-c2ccc(/C=N/NC(=O)CN(c3ccccc3Br)S(C)(=O)=O)o2)cc1,9.2 µM (active),-15.9
COC(=O)c1ccc(-c2ccc(/C=N/N3C(=O)C4C5C=CC(C6CC56)C4C3=O)o2)cc1 (centres undefined),20.6 µM (active),4.78
CCc1ccc(-c2cc(C)no2)cc1S(=O)(=O)NCc1ccccc1OC,inactive,2.29
CC(=O)Nc1ccc(S(=O)(=O)Nc2nc3ccc(C)cc3s2)cc1,inactive,6.47
Cc1cc(OCC(=O)NCc2ccncc2)c2c(C)c(C)c(=O)oc2c1,inactive,8.73
O=C(Nc1cccc(F)c1)NC1CCCCC1,inactive,-7.64
COCc1nnc(NS(=O)(=O)c2c(C)cc(C)cc2C)s1,18.4 µM (active),-24.8
Cc1cc(N2CCOCC2)n2ncc(-c3ccccc3)c2n1,inactive,-5.35

SMILES,Potency,cell number change [%]
CC(C)Sc1nc2c(cnn2-c2ccc(F)cc2)c(=O)[nH]1,inactive,–
O=C(CCc1nnc(COc2ccccc2)o1)NCc1ccccc1,inactive,-8.23
CN1C(=S)SC(C)(C)C1NO (centres undefined),inactive,1.23
COC(=O)c1ccc(COc2cc([N+](=O)[O-])cc3cccnc23)o1,inactive,5.31
CCCCCn1cnnc1SCC(=O)c1ccc2c(c1)OCO2,inactive,-4.15
Cc1ccc2oc(C(=O)N3CCC(C(N)=O)(N4CCCCC4)CC3)c(C)c2c1,18.4 µM (active),-4.2
CC[n+]1c(S(=O)(=O)[O-])ccc2ccc(C)cc21,inactive,3.16
O=[N+]([O-])c1cc(N=Nc2ccc3ccccc3c2)ccc1O,inactive,-8.5
Cc1cc(C)cc(NC(=O)c2cc3c(=O)n4ccccc4nc3s2)c1,6.51 µM (active),-3.42
COc1cccc(-n2c(SCC(=O)OC(C)C)nnc2-c2cccnc2)c1,inactive,–
O=C1C2C3C=CC(C3)C2C(=O)N1c1cccc2ccccc12 (centres undefined),inactive,–
CCCN(CCC)CCCNC(=O)C1CCC(CNS(=O)(=O)c2cccc3nsnc23)CC1 (centres undefined),inactive,-15
COC(=O)CN(n1cnnc1)S(=O)(=O)c1ccccc1Cl,inactive,-1.98
COc1ccc(NC(=S)N2CCC(C(=O)c3ccc(OC)cc3)CC2)cc1,inactive,-17.6
CN1/C(=C/C=C(/C#N)C(N)=O)C(C)(C)c2ccccc21,inactive,13.2
CCOC(=O)CC1=NS(=O)(=O)c2ccccc2N1,inactive,8.13
COC(=O)CNc1nc(C2CC2)nc2c1nnn2Cc1ccccc1Cl,inactive,-11.7
CCc1ccc(CN(C(=O)c2oc3ccccc3c2C)C2CCS(=O)(=O)C2)cc1 (centres undefined),inactive,23.1
COc1cccc(-c2ccc3c(c2)S(=O)(=O)c2cccc(C(=O)O)c2C3=O)c1OC,0.651 µM (active),–
CCc1ccc(CNC(=O)CCCn2c(=O)c3cccn3c3cccnc32)cc1,inactive,–
